# Screening data (PubChem)
# G9a inh: inhibitors of human histone lysine methyltransferase G9a; Potency, µM (titrated, usually from 102 µM), for inactives: top-dose activity, negative = inhibition, most hits filed as inhibitors; Q96KQ7; actives 8.8% (n = 350,000); AID 504332; G9a H3K9 monomethylation, AlphaScreen, 2 h; note: % is set by controls: 0 for no effect and ±100 for the full control effect; nearly all actives have a fitted effect of over 75% in size
# Target sequence (Q96KQ7 913-1193 limits assumed): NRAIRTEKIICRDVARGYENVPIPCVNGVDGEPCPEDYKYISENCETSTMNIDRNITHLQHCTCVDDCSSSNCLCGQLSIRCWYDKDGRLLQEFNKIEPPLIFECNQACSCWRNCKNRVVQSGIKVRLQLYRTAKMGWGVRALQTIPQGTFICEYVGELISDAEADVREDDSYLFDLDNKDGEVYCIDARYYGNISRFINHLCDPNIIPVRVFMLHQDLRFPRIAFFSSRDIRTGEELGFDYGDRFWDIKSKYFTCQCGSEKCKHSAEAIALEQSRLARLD
#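 AlphaScreen read-out: biotin-H3K9 peptide (500 nM) methylation by 20 nM enzyme with 20 uM SAM, 2 h at room temperature after 15 min compound preincubation; anti-monomethyl H3K9 antibody plus donor/acceptor beads, 10 min dark.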
# PLK1 PBD inh: blocks phosphopeptide binding to human PLK1 polo-box domain. P53350. Plk1 PBD binding of FITC phosphopeptide, fluorescence polarization. Potency, µM, for inactives: max response, negative = inhibition, hits mostly inhibitors. actives 2.8% (n = 360,000). AID 720504; note: series mostly up to about 57 µM; % is set by controls: 0 for no effect and ±100 for the full control effect; nearly all actives have a fitted effect of over 65% in size
# JMJD2A Tudor inh: inhibitors of human JMJD2A Tudor domain | AlphaScreen JMJD2A-Tudor / H3K4me3 peptide binding | Potency, µM (series often up to 114 µM), inactives show at the top dose activity change, negative = inhibition, most hits filed as inhibitors | actives 4.4% (n = 390,000) | AID 504339; note: % is set by controls: 0 for no effect and ±100 for the full control effect; nearly all actives have a fitted effect of over 50% in size
# HP1b chromo inh: HP1-beta chromodomain-methylated histone interaction inhibition. AlphaScreen HP1-beta / biotin-H3K9me3 peptide binding. Potency, µM (highest dose often 114 µM), without a hit: top-dose activity change, negative = inhibition, hits mostly inhibitors. actives 0.56% (n = 390,000). P83916; note: nearly all actives have a fitted effect of over 70% in size
# Target sequence (P83916 whole entry, looked up): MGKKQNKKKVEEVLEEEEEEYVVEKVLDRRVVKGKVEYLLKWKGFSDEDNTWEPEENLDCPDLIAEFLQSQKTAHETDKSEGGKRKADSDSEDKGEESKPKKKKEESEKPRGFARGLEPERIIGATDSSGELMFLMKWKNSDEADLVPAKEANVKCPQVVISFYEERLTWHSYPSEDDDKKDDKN
#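 AlphaScreen: HP1-beta (50 nM) preformed 30 min with biotin-H3(1-18)K9me3 peptide (50 nM) in PBS pH 7.4, 0.01% Tween-20. Compound added for 30 min at RT, then streptavidin donor/nickel chelate acceptor beads (10 ug/mL) for 30 min.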
# BAZ2B inh: BAZ2B (human) inhibition. AlphaScreen BAZ2B-H3K14Ac peptide displacement. Potency, µM (series often up to 114 µM), for the others: at the highest dose activity change, negative = inhibition, most hits filed as inhibitors. actives 4.4% (n = 360,000); note: % is set by controls: 0 for no effect and ±100 for the full control effect; nearly all actives have a fitted effect of over 60% in size
#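 Inhibition is scored as reduced AlphaScreen emission. The BAZ2B/b-H3(5-23)K14Ac complex (50 nM each) in PBS pH 7.4, 0.01% Tween-20 meets compound (up to 110 uM) for 30 min at RT before bead addition.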
# Sfp inh: blocks B. subtilis Sfp PPTase activity; Q9F4F7; Biochemical Sfp PPTase activity, qHTS; Potency, µM, for inactives: largest response in the series, negative = inhibition, hits mostly inhibitors; actives 3.5% (n = 310,000); AID 1490;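 note: the enzyme is Sfp with the accession as filed and its product quenches rhodamine fluorescence; 0% = enzyme reaction without inhibitor and -100% = no enzyme wells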
#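 Buffer: 50 mM Hepes-Na pH 7.6, 10 mM MgCl2, 0.01% Nonidet P-40, 0.01% BSA. Enzyme 15 nM, pre-exposed to compound 15 min; substrates then added and fluorescence change tracked over 30 min.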
# Numbers without * were called inactive; ? = inconclusive; · = no result shown; ! = a repeat was not active; [ ] = dose if it differs, or a comment. The list is not random: actives were taken first. Their share in the collection is about 12%. Calls come from the whole dose curve; as a rule, active = well fitted curve in the direction sought with a large enough effect; inconclusive = small, poorly fitted or top-dose-only effect, or another doubt; inactive = no such curve, though single readings can be large; an effect the other way counts as inactive or inconclusive. Potency is the fitted concentration of half-maximal effect.
SMILES,G9a inh,PLK1 PBD inh,JMJD2A Tudor inh,HP1b chromo inh,BAZ2B inh,Sfp inh
CC(C)CN1CCC(C(=O)N2CCN(c3ccccc3F)CC2)CC1,10µM*,3%,22µM*,?,?,-6%
COc1ccc(NC(=O)C2C3C=CC4(O3)C2C(=O)N(CCN2CCCCC2)C4C(=O)NC2CCCCC2)cc1 (centres undefined),24%,-1%,-13%,5%,5%,1%
CN(C)C=Nc1c(I)cc(I)c(CCC(=O)O)c1I,?,·,·,·,·,4%
CN(CCC(=O)c1ccccc1)CCC(=O)c1ccccc1,32µM*,27µM*,-11%,14%,5%,11%
CC(=O)Oc1cc2c3c(c1)/C(=C1/SC(=S)NC1=O)C(=O)N3C(C)(C)C=C2C,8.9µM*,27µM*,11µM*,?,7.9µM*,35µM*
O=C1c2ccccc2NC(c2ccccc2O)N1Cc1ccco1 (centres undefined),·,·,-8%[57.1 µM],4%[57 µM],·,·
COc1ccc(S(=O)(=O)NCC(c2ccc(N(C)C)cc2)N2CCCC2)cc1F (centres undefined),-1%[12.7 µM],·,-32%,0%,-36%,·
Cn1nc(-c2ccccc2F)c2cc(C(=O)NCc3ccccc3Cl)sc21,-29%[59 µM],·,-6%,14%,-9%,·
O=C1Nc2ccccc2C1=Nc1ccc2[nH]c3ccccc3c2c1,·,-2%,35µM*,?,·,·
Cc1ccc(S(=O)(=O)CCC(=O)NCc2ccccc2F)cc1,16%[0.501 µM],-8%,-10%,7%,-7%,·
Cc1cccc(C(=O)N(Cc2ccco2)Cc2ccccc2F)c1,-5%[59 µM],·,-11%,25%,9%,·
Cc1cc(C)c(S(=O)(=O)N2CCN(Cc3ccc4c(c3)OCO4)CC2)cc1C,-7%[59 µM],·,-21%,1%,-9%,·
CCOC(=O)C1CCN(Cc2cc(=O)oc3cc(C)ccc23)CC1,-5%,-3%,-10%,38%,0%,12%
CN(/N=C/c1ccc([N+](=O)[O-])o1)c1ccccc1,22µM*,-7%,32µM*,35µM*,14µM*,3%
CCN(CC)c1ccc(NC(=O)CN2CCN(c3ccccc3OC)CC2)cc1,?,·,45µM*,-18%,35µM*,·
C=CCNc1nc(-c2cc3ccccc3o2)cs1,11µM*,-19%,-22%,-10%,?,?
CC(C)(C)N=Cc1c(O)ccc2oc3c(c12)CCCC3,-5%,?,?,84%,95%,-14%
C/C(=N\N1CCN(C2c3ccccc3-c3ccccc32)CC1)c1ccncc1,24%[0.501 µM],1%,?,?,?,-4%
O=c1oc2ccc(Cl)cc2nc1/C=C(\O)c1ccco1,8.9µM*,62%,89µM*,21%,35µM*,?
CC(=O)N1CCN(c2ccc(NC(=O)C(c3ccccc3)c3ccccc3)cc2)CC1,50µM*,10%,?,-7%,-39%,4%
CCNC(=O)[C@@H]1CCCN1C(=O)[C@H](CCCN=C(N)N)NC(=O)[C@H](CC(C)C)NC(=O)[C@@H](Cc1c[nH]c2ccccc12)NC(=O)[C@H](Cc1ccc(O)cc1)NC(=O)[C@H](CO)NC(=O)[C@H](Cc1c[nH]c2ccccc12)NC(=O)[C@H](Cc1cnc[nH]1)NC(=O)[C@@H]1CCC(=O)N1,-31%[12.7 µM],·,·,·,·,?
COc1ccc(NC(=O)CC2Nc3cccc4cccc(c34)NC2=O)cc1 (centres undefined),25µM*!,-10%,?,14%,?,-4%
COc1cc(OC)cc(C2=Cc3ccccc3C(CC(C)=O)N2c2ccc(C#CC3(N)CCCCC3)cc2)c1 (centres undefined),·,5%,·,·,·,·
O=C(Nc1cccc2ccccc12)c1ccccc1NS(=O)(=O)c1cccc2cccnc12,?,-10%,-16%,12%,-1%,10%
CCn1c(C(=O)N2CCc3ccccc3C2)cc2sccc21,50µM*,-19%,-35%,20%,-35%,-9%
SMILES,G9a inh,PLK1 PBD inh,JMJD2A Tudor inh,HP1b chromo inh,BAZ2B inh,Sfp inh
COCCNC(=O)C1CCN(Cc2cccc(OCc3ccccc3)c2)CC1,22%[0.501 µM],-10%,0.79µM*,?,?,-9%
O=C1Cc2ccccc2C(=O)N1c1ccc(F)cc1Cl,50µM*,-22%,-23%,20%,-12%,-4%
O=C(O)c1ccc(N=Nc2c(O)ccc3ncccc23)cc1,10µM*,-14%,7.9µM*,?,1.6µM*,0%
O=C(CCCC(=O)NCc1ccccc1)NCc1ccccc1,11%[59 µM],-2%,-1%,26%,3%,2%
S=c1[nH]nc(-c2ccc(Cl)cc2)n1Cc1ccccc1,1.4µM*,-30%,?,6%,-6%,-3%
O=C(O)CCc1ccc(-c2cccs2)n1Cc1ccco1,?,-15%,?,5%,50µM*,25µM*
CCOC(=O)C(=NCC1CCCO1)NNc1cc(Cl)ccc1Cl (centres undefined),35µM*,-16%,?,2%,?,-13%
CCc1nnc(N/N=C/c2cc(C)c(C)cc2C)n1N,79µM*,-5%,-12%,40%,1%,-17%
Cc1nn(-c2ccccc2)c2c1N(CCCC(=O)NCc1ccc(N(C)C)cc1)C(=O)CS2,?,·,56µM*,-18%,?,·
CCn1c(=O)c2cc(C(=O)N3CCOCC3)sc2c2ccccc21,16%,0%,-6%,52%,8%,9%
COc1cc(NS(=O)(=O)c2ccc(NC(=S)NC(=O)/C=C/c3ccco3)cc2)ncn1,?,13µM*,18µM*,?,-35%,-27%
CCSc1nnc(NC(=O)CSc2nc(C)cc(C)n2)s1,-1%[59 µM],-6%,-4%,53%,2%,16%
CC1(C)Cc2c(c(-c3ccccc3)nc3sc4c(=O)[nH]c(=S)[nH]c4c23)CO1,·,?,?,27%,-7%,1%
COc1ccc(-n2c(-c3cc(-c4ccccc4)sc3N)n[nH]c2=S)cc1,1%,-1%,-15%,36%,-17%,-20%
Cc1oc(-c2ccccc2)nc1Cn1c(=O)cc(-c2ccccc2)c2c(C)nn(C)c21,-13%[59 µM],·,-25%,-6%,?,·
CC(=O)c1ccc(NS(=O)(=O)c2cccc(S(=O)(=O)c3ccc(Cl)cc3)c2)cc1,-1%[59 µM],·,-26%,11%,-22%,·
CC(=O)N1/C(=C/c2ccc(N(C)C)cc2)C(=O)c2ccccc21,11µM*,-9%,18µM*,22µM*,10µM*,-26%
COc1ccccc1CCNC(=O)C(=O)NCC(c1cccs1)S(=O)(=O)c1cccs1 (centres undefined),6%[59 µM],·,-8%,19%,-9%,·
